In the supplement of paper PMC8007513:
Where a name gives a salt, the structure may show the parent alone. ± gives the standard error. Out of some 1,300 compounds screened, about 130 (10%) showed an effect of 50% or more. Only a selection was taken, and strong results are over-represented in it overall.

Tested on: Trichoderma virens ATCC 9645
Test: growth yield (OD600) with compound + IPBC relative to untreated control; higher = less growth inhibition
Details: compound concentration: 100 uM, IPBC concentration: 200 ng/ml
Method in brief: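 Trichoderma virens ATCC 9645 spores, from potato dextrose agar plates grown for 7 days, were brought to 15,000 spores ml^−1 in potato dextrose broth and dispensed as 100 μl aliquots into 96-well plates. Each aliquot received library compounds at 100 μM final, with or without a biocide at 200 ng ml^−1, before growth at 30 °C and OD600 readings on a BioTek EL800 at 40 h and 72 h. Growth is expressed relative to the control containing neither agent and represents means of duplicate screens.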

`Cc1ccc(/C(=C\CN2CCCC2)c2ccccn2)cc1` [Triprolidine hydrochloride] + CCCCNC(=O)OCC#CI [3-iodo-2-propynyl butylcarbamate (IPBC)] gave a growth yield (40 h) of 96.1 ± 6.5% and a growth yield (72 h) of 100 ± 1.6%.

For `CN1CCN2c3ccccc3Cc3ccccc3C2C1` (stereo unspecified) [Mianserine hydrochloride] + CCCCNC(=O)OCC#CI [3-iodo-2-propynyl butylcarbamate (IPBC)], the growth yield (40 h) was 82.6 ± 1.3% and the growth yield (72 h) was 94.1 ± 1.8%.

For `CN1CCOC(c2ccccc2)c2ccccc2C1` (stereo unspecified) [Nefopam hydrochloride] + CCCCNC(=O)OCC#CI [3-iodo-2-propynyl butylcarbamate (IPBC)], the growth yield (40 h) was 83.4 ± 1.1% and the growth yield (72 h) was 93.1 ± 1.1%.

Compound `CO[C@@H]1[C@@H](O[C@@H]2O[C@H](C)[C@@H](O[C@H]3C[C@@](C)(O)[C@@H](OC(=O)CC(C)C)[C@H](C)O3)[C@H](N(C)C)[C@H]2O)[C@@H](CC=O)C[C@@H](C)[C@@H](O)/C=C/C=C/C[C@@H](C)OC(=O)C[C@H]1OC(C)=O` [Josamycin] + CCCCNC(=O)OCC#CI [3-iodo-2-propynyl butylcarbamate (IPBC)] has a growth yield (40 h) of 100 ± 4.5% and a growth yield (72 h) of 103 ± 3.5%.

In the case of `Nc1cc(C(Cl)=C(Cl)Cl)c(S(N)(=O)=O)cc1S(N)(=O)=O` [Clorsulon] + CCCCNC(=O)OCC#CI [3-iodo-2-propynyl butylcarbamate (IPBC)], the growth yield (40 h) is reported as 86.4 ± 2.2% and the growth yield (72 h) is reported as 90.8 ± 3.1%.

Compound `O=c1[nH]c(=O)n([C@H]2C[C@H](O)[C@@H](CO)O2)cc1F` [Floxuridine] + CCCCNC(=O)OCC#CI [3-iodo-2-propynyl butylcarbamate (IPBC)] has a growth yield (40 h) of 4.45% and a growth yield (72 h) of 19.1 ± 2.3%.

For `CN(C)CCCN1c2ccccc2CCc2ccccc21` [Imipramine hydrochloride] + CCCCNC(=O)OCC#CI [3-iodo-2-propynyl butylcarbamate (IPBC)], the growth yield (40 h) was 81 ± 1.9% and the growth yield (72 h) was 96.28 ± 0.21%.

Work on `CN1CCC(=C2c3ccccc3Sc3ccccc32)CC1` [Pimethixene maleate] + CCCCNC(=O)OCC#CI [3-iodo-2-propynyl butylcarbamate (IPBC)] yielded a growth yield (40 h) of 56.1 ± 1.4% and a growth yield (72 h) of 88 ± 2%.

`CC(=O)c1ccc2c(c1)N(CCCN1CCC(CCO)CC1)c1ccccc1S2` [Piperacetazine] + CCCCNC(=O)OCC#CI [3-iodo-2-propynyl butylcarbamate (IPBC)] gave a growth yield (40 h) of 55% and a growth yield (72 h) of 94.8%.

With `CC[C@H]1OC(=O)C[C@@H](O)[C@H](C)[C@@H](O[C@@H]2O[C@H](C)[C@@H](O[C@H]3C[C@@](C)(O)[C@@H](O)[C@H](C)O3)[C@H](N(C)C)[C@H]2O)[C@@H](CC=O)C[C@@H](C)C(=O)/C=C/C(C)=C/[C@@H]1CO[C@@H]1O[C@H](C)[C@@H](O)[C@@H](OC)[C@H]1OC` [Tylosin] + CCCCNC(=O)OCC#CI [3-iodo-2-propynyl butylcarbamate (IPBC)] the growth yield (40 h) was 95.3 ± 7.9% and the growth yield (72 h) was 95.1 ± 3%.

With `CC(CN(C)C)CN1c2ccccc2CCc2ccccc21` (stereo unspecified) [Trimipramine maleate salt] + CCCCNC(=O)OCC#CI [3-iodo-2-propynyl butylcarbamate (IPBC)] the growth yield (40 h) was 75.1 ± 0.79% and the growth yield (72 h) was 93.97 ± 0.84%.

`CC1(C)O[C@@H]2[C@@H](CO[C@@]3(COS(N)(=O)=O)OC(C)(C)O[C@@H]23)O1` [Topiramate] + CCCCNC(=O)OCC#CI [3-iodo-2-propynyl butylcarbamate (IPBC)] showed a growth yield (40 h) of 89 ± 5.1% and a growth yield (72 h) of 93.1 ± 5.9%.

Work on `CC(=O)c1ccc2c(c1)N(CCCN(C)C)c1ccccc1S2` [Acetopromazine maleate salt] + CCCCNC(=O)OCC#CI [3-iodo-2-propynyl butylcarbamate (IPBC)] yielded a growth yield (40 h) of 70.84 ± 0.32% and a growth yield (72 h) of 91.6 ± 0.94%.

For `OCCN1CCN(CCCN2c3ccccc3Sc3ccc(C(F)(F)F)cc32)CC1` [Fluphenazine dihydrochloride] + CCCCNC(=O)OCC#CI [3-iodo-2-propynyl butylcarbamate (IPBC)], the growth yield (40 h) was 2.86% and the growth yield (72 h) was 2.31 ± 0.21%.

`CSc1ccc2c(c1)C(N1CCN(C)CC1)Cc1ccccc1S2` (stereo unspecified) [Methiothepin maleate] + CCCCNC(=O)OCC#CI [3-iodo-2-propynyl butylcarbamate (IPBC)] was tested, and the growth yield (40 h) was 2.06 ± 0.16% and the growth yield (72 h) was 1.78 ± 0.1%.

`CN(C)C(=N)NC(=N)N` [Metformin hydrochloride] + CCCCNC(=O)OCC#CI [3-iodo-2-propynyl butylcarbamate (IPBC)] gave a growth yield (40 h) of 85.9 ± 4.9% and a growth yield (72 h) of 88 ± 2.2%.

`OC(CCCN1CCCCC1)(c1ccccc1)c1ccccc1` [Diphenidol hydrochloride] + CCCCNC(=O)OCC#CI [3-iodo-2-propynyl butylcarbamate (IPBC)] was tested, and the growth yield (40 h) was 89.4 ± 2.4% and the growth yield (72 h) was 96.7 ± 3.4%.

In the case of `O=c1[nH]c(=O)n([C@H]2C[C@H](O)[C@@H](CO)O2)cc1I` [Idoxuridine] + CCCCNC(=O)OCC#CI [3-iodo-2-propynyl butylcarbamate (IPBC)], the growth yield (40 h) is reported as 87.8 ± 2.1% and the growth yield (72 h) is reported as 89.04 ± 0.52%.

Compound `CCOc1ccc(Cc2nccc3cc(OCC)c(OCC)cc23)cc1OCC` [Ethaverine hydrochloride] + CCCCNC(=O)OCC#CI [3-iodo-2-propynyl butylcarbamate (IPBC)] has a growth yield (40 h) of 55 ± 2.2% and a growth yield (72 h) of 82.3 ± 2.2%.

In the case of `CN(C)CCCN1c2ccccc2Sc2ccccc21` [Promazine hydrochloride] + CCCCNC(=O)OCC#CI [3-iodo-2-propynyl butylcarbamate (IPBC)], the growth yield (40 h) is reported as 71.95 ± 0.16% and the growth yield (72 h) is reported as 90.8 ± 3.8%.

Work on `COc1ccc(C(=O)NCc2cccnc2)cc1C(=O)NCc1cccnc1` [Picotamide monohydrate] + CCCCNC(=O)OCC#CI [3-iodo-2-propynyl butylcarbamate (IPBC)] yielded a growth yield (40 h) of 91.2 ± 5.1% and a growth yield (72 h) of 97 ± 3.9%.

In the case of `O=C1OCCN1/N=C/c1ccc([N+](=O)[O-])o1` [Furazolidone] + CCCCNC(=O)OCC#CI [3-iodo-2-propynyl butylcarbamate (IPBC)], the growth yield (40 h) is reported as 76.2 ± 8.6% and the growth yield (72 h) is reported as 88.9 ± 5.2%.

`C[C@H](O)C(=O)Nc1c(I)c(C(=O)NC(CO)CO)c(I)c(C(=O)NC(CO)CO)c1I` [Iopamidol] + CCCCNC(=O)OCC#CI [3-iodo-2-propynyl butylcarbamate (IPBC)] showed a growth yield (40 h) of 101 ± 5.7% and a growth yield (72 h) of 101 ± 3.8%.

`O=c1[nH]c(=O)n([C@H]2C[C@H](O)[C@@H](CO)O2)cc1C(F)(F)F` [Trifluridine] + CCCCNC(=O)OCC#CI [3-iodo-2-propynyl butylcarbamate (IPBC)] was tested, and the growth yield (40 h) was 90.4 ± 6.2% and the growth yield (72 h) was 92.7 ± 4%.

`COc1cccc2c1C(=O)c1c(O)c3c(c(O)c1C2=O)C[C@@](O)(C(=O)CO)C[C@@H]3O[C@H]1C[C@H](N)[C@@H](O)[C@H](C)O1` [Epirubicin hydrochloride] + CCCCNC(=O)OCC#CI [3-iodo-2-propynyl butylcarbamate (IPBC)] gave a growth yield (40 h) of 42.7 ± 0.48% and a growth yield (72 h) of 95.33 ± 0.32%.

Work on `CC(=O)OCC1=C(C(=O)O)N2C(=O)[C@@H](N)[C@H]2SC1` [Cephalosporanic acid, 7-amino] + CCCCNC(=O)OCC#CI [3-iodo-2-propynyl butylcarbamate (IPBC)] yielded a growth yield (40 h) of 85.1 ± 3.8% and a growth yield (72 h) of 94.6 ± 3.1%.

Work on `COc1cccc2c1C(=O)c1c(O)c3c(c(O)c1C2=O)C[C@@](O)(C(=O)CO)C[C@@H]3O[C@H]1C[C@H](N)[C@H](O)[C@H](C)O1` [Doxorubicin hydrochloride] + CCCCNC(=O)OCC#CI [3-iodo-2-propynyl butylcarbamate (IPBC)] yielded a growth yield (40 h) of 8.1 ± 1.1% and a growth yield (72 h) of 34.8 ± 20%.

`CC(C)(Oc1ccc(C2CC2(Cl)Cl)cc1)C(=O)O` (stereo unspecified) [Ciprofibrate] + CCCCNC(=O)OCC#CI [3-iodo-2-propynyl butylcarbamate (IPBC)] gave a growth yield (40 h) of 78.9 ± 3.6% and a growth yield (72 h) of 82.2 ± 1.7%.

In the case of `O=C(NCCNCC(O)COc1ccc(O)cc1)N1CCOCC1` (stereo unspecified) [Xamoterol hemifumarate] + CCCCNC(=O)OCC#CI [3-iodo-2-propynyl butylcarbamate (IPBC)], the growth yield (40 h) is reported as 92.4 ± 1.6% and the growth yield (72 h) is reported as 94.39 ± 0.63%.

`N=C(N)NCCN1CCCCCCC1` [Guanethidine sulfate] + CCCCNC(=O)OCC#CI [3-iodo-2-propynyl butylcarbamate (IPBC)] was tested, and the growth yield (40 h) was 81.3 ± 4.1% and the growth yield (72 h) was 90.2 ± 4.4%.

`CNCCCN1c2ccccc2CCc2ccccc21` [Desipramine hydrochloride] + CCCCNC(=O)OCC#CI [3-iodo-2-propynyl butylcarbamate (IPBC)] showed a growth yield (40 h) of 70.4 ± 1.4% and a growth yield (72 h) of 93.5 ± 3.4%.

`CN(C)CCCN1c2ccccc2Sc2ccc(C(F)(F)F)cc21` [Triflupromazine hydrochloride] + CCCCNC(=O)OCC#CI [3-iodo-2-propynyl butylcarbamate (IPBC)] gave a growth yield (40 h) of 46.4 ± 2.9% and a growth yield (72 h) of 81.3 ± 4.3%.

`CC(=O)N[C@@H](CC(=O)N[C@@H](CCC(=O)O)C(=O)O)C(=O)O` [Spaglumic acid] + CCCCNC(=O)OCC#CI [3-iodo-2-propynyl butylcarbamate (IPBC)] showed a growth yield (40 h) of 95.6 ± 7.3% and a growth yield (72 h) of 95.1 ± 7%.

With `NS(=O)(=O)c1cc2c(cc1Cl)N=CNS2(=O)=O` [Chlorothiazide] + CCCCNC(=O)OCC#CI [3-iodo-2-propynyl butylcarbamate (IPBC)] the growth yield (40 h) was 102.6 ± 0.32% and the growth yield (72 h) was 106 ± 2.8%.

Compound `COc1cccc2c1C(=O)c1c(O)c3c(c(O)c1C2=O)C[C@@](O)(C(C)=O)C[C@@H]3O[C@H]1C[C@H](N)[C@H](O)[C@H](C)O1` [Daunorubicin hydrochloride] + CCCCNC(=O)OCC#CI [3-iodo-2-propynyl butylcarbamate (IPBC)] has a growth yield (40 h) of 9.21 ± 1.6% and a growth yield (72 h) of 44.7 ± 1.3%.

For `COC[C@@H](NC(C)=O)C(=O)NCc1ccccc1` [Lacosamide] + CCCCNC(=O)OCC#CI [3-iodo-2-propynyl butylcarbamate (IPBC)], the growth yield (40 h) was 85.6 ± 1.4% and the growth yield (72 h) was 93.66 ± 0.73%.

Compound `CN1CCN(CCCN2c3ccccc3Sc3ccc(C(F)(F)F)cc32)CC1` [Trifluoperazine dihydrochloride] + CCCCNC(=O)OCC#CI [3-iodo-2-propynyl butylcarbamate (IPBC)] has a growth yield (40 h) of 4.45 ± 0.95% and a growth yield (72 h) of 3.46 ± 0.1%.

With `CC(C)NC[C@@H](O)COc1ccc(CC(N)=O)cc1` [(R)-(+)-Atenolol] + CCCCNC(=O)OCC#CI [3-iodo-2-propynyl butylcarbamate (IPBC)] the growth yield (40 h) was 101 ± 2.1% and the growth yield (72 h) was 98.48 ± 0.52%.
